# Source: the supplement of paper PMC10849652
# Targets with a hit are over-represented here; the source holds about 8,800 in all. About 0.5% of all pairs of compound and target were hits. A number with no mark means an inactive call.
# How the values were obtained:
# Assay in all cases: log2 fold change, soluble protein after heating vs DMSO (PISA); higher = thermal stabilisation; K562 lysate, 10 uM; active = over 0.2 and 3.5 SD of the protein, either way, in both replicates (recomputed)
# alvocidib = compound: CN1CC[C@H](c2c(O)cc(O)c3c(=O)cc(-c4ccccc4Cl)oc23)[C@H](O)C1 [alvocidib]
# Method in brief: (§1)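 Following dounce homogenisation of K562 pellets in PBS pH 7.4 with 1 mM MgCl2, crude extract at 1 mg/mL protein was incubated for 30 min with 10 μM compound. Aliquots were then heated for 3 min over 48°C-58°C and pooled, NP-40 was added to 0.5% at 4°C, and soluble protein was recovered as the supernatant at 21,000xg for 90 min. Channel-sum-equalised TMTpro 16plex LC-MS/MS quantified this protein. Each value, from duplicates, is a log-two fold change in thermal stability relative to solvent controls.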
# Tubastatin A = compound: CN1CCc2c(c3ccccc3n2Cc2ccc(C(=O)NO)cc2)C1 [Tubastatin A]
# Method in brief: as §1
# [1] = compound: CNC(=O)C1=CC=CC=C1NC2=NC(=NC=C2Cl)NC3=C(C=C(C=C3)N4CCOCC4)OC
# Method in brief: as §1
# defactinib = compound: CNC(=O)c1ccc(Nc2ncc(C(F)(F)F)c(NCc3nccnc3N(C)S(C)(=O)=O)n2)cc1 [defactinib]
# Method in brief: as §1
# [2] = compound: CNc1nc(-c2ccc3c(N)n[nH]c3c2)cc(N2C[C@@H](C(=O)NC3CCCCC3)CC[C@H]2C)n1
# Method in brief: as §1
# encorafenib = compound: COC(=O)N[C@@H](C)CNc1nccc(-c2cn(C(C)C)nc2-c2cc(Cl)cc(NS(C)(=O)=O)c2F)n1 [encorafenib]
# Method in brief: as §1
# [3] = compound: COC(=O)[C@H](CCSC)NC(=O)C1=C(C=C(C=C1)NC[C@H](CS)N)C2=CC=CC=C2
# Method in brief: as §1
# alisertib = compound: COc1cc(Nc2ncc3c(n2)-c2ccc(Cl)cc2C(c2c(F)cccc2OC)=NC3)ccc1C(=O)O [alisertib]
# Method in brief: as §1
# [4] = compound: COc1cc2nc(-c3cc(F)ccc3O)nc(N[C@@H]3CNC[C@H]3C(C)(C)O)c2cc1OC
# Method in brief: as §1
# gefitinib = compound: COc1cc2ncnc(Nc3ccc(F)c(Cl)c3)c2cc1OCCCN1CCOCC1 [gefitinib]
# Method in brief: as §1
# lapatinib = compound: CS(=O)(=O)CCNCc1ccc(-c2ccc3ncnc(Nc4ccc(OCc5cccc(F)c5)c(Cl)c4)c3c2)o1 [lapatinib]
# Method in brief: as §1
# pictilisib = compound: CS(=O)(=O)N1CCN(Cc2cc3nc(-c4cccc5[nH]ncc45)nc(N4CCOCC4)c3s2)CC1 [pictilisib]
# Method in brief: as §1
# crizotinib = compound: C[C@@H](Oc1cc(-c2cnn(C3CCNCC3)c2)cnc1N)c1c(Cl)ccc(F)c1Cl [crizotinib]
# Method in brief: as §1
# [5] = compound: C[C@H](C1=CC=C(C=C1)C(=O)NC2=C3C=CNC3=NC=C2)N
# Method in brief: as §1
# duvelisib = compound: C[C@H](Nc1ncnc2nc[nH]c12)c1cc2cccc(Cl)c2c(=O)n1-c1ccccc1 [duvelisib]
# Method in brief: as §1
# gandotinib = compound: Cc1cc(Nc2cc(CN3CCOCC3)c3nc(C)c(Cc4ccc(Cl)cc4F)n3n2)n[nH]1 [gandotinib]
# Method in brief: as §1
# tozasertib = compound: Cc1cc(Nc2cc(N3CCN(C)CC3)nc(Sc3ccc(NC(=O)C4CC4)cc3)n2)n[nH]1 [tozasertib]
# Method in brief: as §1
# doramapimod = compound: Cc1ccc(-n2nc(C(C)(C)C)cc2NC(=O)Nc2ccc(OCCN3CCOCC3)c3ccccc23)cc1 [doramapimod]
# Method in brief: as §1
# bafetinib = compound: Cc1ccc(NC(=O)c2ccc(CN3CC[C@H](N(C)C)C3)c(C(F)(F)F)c2)cc1Nc1nccc(-c2cncnc2)n1 [bafetinib]
# Method in brief: as §1
# [6] = compound: Cc1cccc(CC(=O)N2CCc3c2ccc(-c2cn(C)c4ncnc(N)c24)c3F)n1
# Method in brief: as §1
# Sequence of UniProt P29373 (P29373 whole entry, looked up): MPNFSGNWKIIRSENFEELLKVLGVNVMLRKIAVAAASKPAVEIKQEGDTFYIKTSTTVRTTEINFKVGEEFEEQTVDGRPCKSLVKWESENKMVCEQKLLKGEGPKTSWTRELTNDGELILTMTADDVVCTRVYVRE
# Sequence of UniProt Q8NF50 (Q8NF50 whole entry, looked up): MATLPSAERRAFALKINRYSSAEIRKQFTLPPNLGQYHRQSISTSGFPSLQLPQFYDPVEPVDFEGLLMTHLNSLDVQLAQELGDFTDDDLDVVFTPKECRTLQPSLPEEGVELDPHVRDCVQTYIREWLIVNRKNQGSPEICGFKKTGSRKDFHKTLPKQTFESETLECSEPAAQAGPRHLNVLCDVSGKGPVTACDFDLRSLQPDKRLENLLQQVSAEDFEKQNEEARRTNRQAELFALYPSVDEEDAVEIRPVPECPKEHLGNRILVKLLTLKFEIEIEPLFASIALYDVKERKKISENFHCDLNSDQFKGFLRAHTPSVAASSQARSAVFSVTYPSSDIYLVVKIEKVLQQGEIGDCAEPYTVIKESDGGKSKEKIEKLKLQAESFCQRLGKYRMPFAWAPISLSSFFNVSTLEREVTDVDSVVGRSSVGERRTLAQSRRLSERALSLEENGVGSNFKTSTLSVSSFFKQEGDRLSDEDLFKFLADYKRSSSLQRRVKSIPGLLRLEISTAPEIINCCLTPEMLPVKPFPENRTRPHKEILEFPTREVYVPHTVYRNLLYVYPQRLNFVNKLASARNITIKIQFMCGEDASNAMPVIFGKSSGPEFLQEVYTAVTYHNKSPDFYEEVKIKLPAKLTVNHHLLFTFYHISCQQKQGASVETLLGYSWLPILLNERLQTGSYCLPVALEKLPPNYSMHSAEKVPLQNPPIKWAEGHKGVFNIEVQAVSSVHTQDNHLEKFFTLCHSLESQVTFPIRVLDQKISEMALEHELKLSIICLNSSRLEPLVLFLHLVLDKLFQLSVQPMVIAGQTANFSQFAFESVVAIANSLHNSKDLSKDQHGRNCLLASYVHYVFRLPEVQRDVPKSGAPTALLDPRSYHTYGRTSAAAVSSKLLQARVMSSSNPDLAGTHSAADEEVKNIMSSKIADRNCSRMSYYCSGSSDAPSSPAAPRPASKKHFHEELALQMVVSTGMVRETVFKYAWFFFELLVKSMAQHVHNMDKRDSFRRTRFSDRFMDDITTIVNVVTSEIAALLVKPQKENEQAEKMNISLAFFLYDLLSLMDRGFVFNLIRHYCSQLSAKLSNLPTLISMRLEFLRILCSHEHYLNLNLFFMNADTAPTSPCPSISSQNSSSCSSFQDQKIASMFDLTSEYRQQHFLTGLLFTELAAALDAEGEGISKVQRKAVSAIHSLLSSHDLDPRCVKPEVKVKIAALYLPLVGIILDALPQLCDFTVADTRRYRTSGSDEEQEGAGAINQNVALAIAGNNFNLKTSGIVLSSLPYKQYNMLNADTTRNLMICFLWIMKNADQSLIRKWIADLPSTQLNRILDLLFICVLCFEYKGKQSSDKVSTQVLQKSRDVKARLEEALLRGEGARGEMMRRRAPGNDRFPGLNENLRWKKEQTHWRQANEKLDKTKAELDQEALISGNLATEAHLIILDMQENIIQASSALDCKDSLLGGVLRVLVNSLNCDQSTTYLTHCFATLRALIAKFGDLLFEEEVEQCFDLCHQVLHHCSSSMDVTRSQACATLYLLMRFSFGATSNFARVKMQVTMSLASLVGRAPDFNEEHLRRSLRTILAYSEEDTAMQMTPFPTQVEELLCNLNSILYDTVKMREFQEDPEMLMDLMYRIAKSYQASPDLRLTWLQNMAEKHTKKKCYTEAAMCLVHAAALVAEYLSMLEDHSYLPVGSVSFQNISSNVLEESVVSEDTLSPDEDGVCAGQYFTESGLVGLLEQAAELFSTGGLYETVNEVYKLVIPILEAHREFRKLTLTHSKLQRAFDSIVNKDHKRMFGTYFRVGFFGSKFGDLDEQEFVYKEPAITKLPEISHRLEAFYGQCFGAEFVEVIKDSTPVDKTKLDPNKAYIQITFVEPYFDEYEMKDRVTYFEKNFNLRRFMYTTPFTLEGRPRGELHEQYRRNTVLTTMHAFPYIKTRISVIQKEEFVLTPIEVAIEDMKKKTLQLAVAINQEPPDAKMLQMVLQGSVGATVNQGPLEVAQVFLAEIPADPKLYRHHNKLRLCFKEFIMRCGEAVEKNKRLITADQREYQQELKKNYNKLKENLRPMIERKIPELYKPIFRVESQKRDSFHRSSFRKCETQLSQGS
# Sequence of UniProt P09622 (P09622 whole entry, looked up): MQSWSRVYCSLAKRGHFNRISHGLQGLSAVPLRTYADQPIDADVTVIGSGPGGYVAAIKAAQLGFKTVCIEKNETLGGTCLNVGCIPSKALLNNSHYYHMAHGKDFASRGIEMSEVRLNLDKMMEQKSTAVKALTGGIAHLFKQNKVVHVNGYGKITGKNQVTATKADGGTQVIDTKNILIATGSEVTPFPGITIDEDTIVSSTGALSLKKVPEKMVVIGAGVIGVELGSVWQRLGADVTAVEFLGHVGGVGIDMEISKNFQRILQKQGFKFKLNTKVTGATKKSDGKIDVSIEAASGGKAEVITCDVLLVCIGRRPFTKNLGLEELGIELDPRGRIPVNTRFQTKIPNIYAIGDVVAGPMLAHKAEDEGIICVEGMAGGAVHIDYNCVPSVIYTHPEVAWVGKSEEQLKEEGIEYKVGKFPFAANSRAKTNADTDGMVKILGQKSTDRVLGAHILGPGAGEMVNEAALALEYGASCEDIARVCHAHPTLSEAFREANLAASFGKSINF
# Sequence of UniProt P61024 (P61024 whole entry, looked up): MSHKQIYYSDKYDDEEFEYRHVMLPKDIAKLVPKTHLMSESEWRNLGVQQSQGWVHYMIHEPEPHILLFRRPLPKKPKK
# Sequence of UniProt Q9H9E3 (Q9H9E3 whole entry, looked up): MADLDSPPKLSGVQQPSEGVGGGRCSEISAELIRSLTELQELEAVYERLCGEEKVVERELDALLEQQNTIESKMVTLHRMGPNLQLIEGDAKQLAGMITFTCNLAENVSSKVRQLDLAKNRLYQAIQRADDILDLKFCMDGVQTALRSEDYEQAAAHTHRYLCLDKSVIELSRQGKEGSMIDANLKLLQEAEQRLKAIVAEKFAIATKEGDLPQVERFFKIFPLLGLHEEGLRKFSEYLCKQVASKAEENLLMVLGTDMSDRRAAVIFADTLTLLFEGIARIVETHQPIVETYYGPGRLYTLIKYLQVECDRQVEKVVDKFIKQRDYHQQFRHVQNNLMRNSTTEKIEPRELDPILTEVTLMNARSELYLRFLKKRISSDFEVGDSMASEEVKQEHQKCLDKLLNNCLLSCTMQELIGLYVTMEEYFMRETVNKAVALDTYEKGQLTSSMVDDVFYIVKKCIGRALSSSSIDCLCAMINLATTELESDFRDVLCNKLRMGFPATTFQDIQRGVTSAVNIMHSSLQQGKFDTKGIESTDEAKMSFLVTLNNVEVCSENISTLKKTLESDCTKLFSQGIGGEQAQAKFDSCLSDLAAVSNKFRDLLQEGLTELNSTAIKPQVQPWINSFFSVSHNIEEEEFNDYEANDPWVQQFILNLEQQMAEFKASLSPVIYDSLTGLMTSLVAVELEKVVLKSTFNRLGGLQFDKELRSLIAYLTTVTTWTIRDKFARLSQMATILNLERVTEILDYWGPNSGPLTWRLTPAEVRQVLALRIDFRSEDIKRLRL
# Sequence of UniProt P99999 (P99999 whole entry, looked up): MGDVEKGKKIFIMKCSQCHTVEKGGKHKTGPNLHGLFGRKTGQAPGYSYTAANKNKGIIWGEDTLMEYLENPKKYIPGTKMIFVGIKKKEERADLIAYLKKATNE
# Sequence of UniProt Q5RI15 (Q5RI15 whole entry, looked up): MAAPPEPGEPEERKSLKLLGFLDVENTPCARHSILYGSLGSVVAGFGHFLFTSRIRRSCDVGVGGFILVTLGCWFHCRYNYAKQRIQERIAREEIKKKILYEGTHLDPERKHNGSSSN
# Sequence of UniProt Q9H5X1 (Q9H5X1 whole entry, looked up): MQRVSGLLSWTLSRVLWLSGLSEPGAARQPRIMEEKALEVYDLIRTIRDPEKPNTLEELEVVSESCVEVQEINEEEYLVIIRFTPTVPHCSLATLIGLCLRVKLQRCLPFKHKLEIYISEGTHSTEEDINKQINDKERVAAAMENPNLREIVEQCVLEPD
# Sequence of UniProt Q8IWF6 (Q8IWF6 whole entry, looked up): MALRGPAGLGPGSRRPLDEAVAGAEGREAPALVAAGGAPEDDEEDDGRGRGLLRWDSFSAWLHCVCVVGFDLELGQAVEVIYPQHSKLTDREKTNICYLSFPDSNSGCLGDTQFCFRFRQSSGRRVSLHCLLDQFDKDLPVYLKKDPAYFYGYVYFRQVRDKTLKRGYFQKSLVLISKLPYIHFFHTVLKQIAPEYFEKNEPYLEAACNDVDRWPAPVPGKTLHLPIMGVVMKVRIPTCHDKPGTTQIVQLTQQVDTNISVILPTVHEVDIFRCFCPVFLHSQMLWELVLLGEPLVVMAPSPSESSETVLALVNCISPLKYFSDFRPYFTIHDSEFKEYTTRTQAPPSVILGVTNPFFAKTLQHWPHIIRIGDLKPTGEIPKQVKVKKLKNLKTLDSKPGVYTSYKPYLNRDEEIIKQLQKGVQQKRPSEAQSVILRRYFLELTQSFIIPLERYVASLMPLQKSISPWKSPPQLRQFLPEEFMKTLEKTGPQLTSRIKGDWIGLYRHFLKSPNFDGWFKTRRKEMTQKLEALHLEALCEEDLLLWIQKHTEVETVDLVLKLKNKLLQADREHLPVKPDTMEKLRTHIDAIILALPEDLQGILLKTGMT
# Sequence of UniProt P61923 (P61923 whole entry, looked up): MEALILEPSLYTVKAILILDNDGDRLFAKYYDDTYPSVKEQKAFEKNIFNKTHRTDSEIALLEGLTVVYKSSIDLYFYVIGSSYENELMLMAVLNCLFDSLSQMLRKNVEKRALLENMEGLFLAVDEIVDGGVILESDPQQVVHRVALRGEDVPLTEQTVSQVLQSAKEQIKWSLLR
Target,log2 fold change (alvocidib),log2 fold change (Tubastatin A),log2 fold change [1],log2 fold change (defactinib),log2 fold change [2],log2 fold change (encorafenib),log2 fold change [3],log2 fold change (alisertib),log2 fold change [4],log2 fold change (gefitinib),log2 fold change (lapatinib),log2 fold change (pictilisib),log2 fold change (crizotinib),log2 fold change [5],log2 fold change (duvelisib),log2 fold change (gandotinib),log2 fold change (tozasertib),log2 fold change (doramapimod),log2 fold change (bafetinib),log2 fold change [6]
DMAC2L (UniProt Q99766),0.029,0,-0.056,0.022,0.018,0.016,-1.03 (active),0.074,0.031,0.061,-0.021,-0.036,0.012,-0.048,-0.037,0.047,0.087,0.002,0.009,0.1
DENND4A isoform 2 (UniProt Q7Z401),-0.067,-0.141,-0.024,0.077,-0.001,0.013,0.032,-0.018,0.17,-0.041,-0.034,0.001,-0.038,-0.206,-0.067,0.045,-0.027,-0.009,-0.064,0.203
CYCS (UniProt P99999),-0.003,0.027,0.009,0.04,0.018,-0.004,-0.04,-0.019,-0.002,0.003,0.015,-0.033,0.036,-0.054,-0.039,0.056,-0.004,-0.029,0.06,-0.006
CMPK2 (UniProt Q5EBM0),-0.046,0.005,0.018,0.027,-0.006,0.01,0.028,-0.026,0.018,-0.022,0.065,0,0.007,-0.074,0.043,0.008,0.018,-0.01,-0.061,0.056
CIAO2A (UniProt Q9H5X1),0.034,0.04,0,-0.002,0.109,0.026,-0.052,0.089,0.009,0.088,0.007,-0.058,-0.014,0.181,-0.01,0,0.042,0.11,-0.015,-0.276 (active)
CRABP2 (UniProt P29373),-0.025,-0.116,-0.04,-0.015,0.006,-0.209,0.082,-0.109,-0.018,0.01,-0.008,-0.026,-0.025,0.041,-0.056,0.091,0.241,0.078,0.014,-0.138
DDX54 isoform 2 (UniProt Q8TDD1),-0.037,-0.047,0.017,-0.05,-0.03,0.084,0.025,0.023,0.006,-0.089,-0.03,0.075,-0.057,-0.025,0.025,0.01,0.035,0.019,0.11,0.101
DLD (UniProt P09622),-0.024,0.041,0.03,-0.02,0.046,-0.014,-0.13,0,0.008,-0.055,-0.003,0.009,-0.001,-0.067,-0.012,0.047,-0.016,-0.001,0.005,0.012
DCUN1D4 isoform 3 (UniProt Q92564),-0.276,0.081,0.003,0.014,0.035,0.034,0.131,0.055,-0.043,-0.049,0.072,0.046,-0.02,0.001,0.02,-0.104,-0.009,0.004,-0.003,-0.039
COX20 isoform 2 (UniProt Q5RI15),0.102,-0.012,0.01,-0.007,0.06,-0.103,0.022,0.001,-0.033,-0.009,0.016,0.186,0.054,0.455 (active),-0.007,-0.144,-0.053,-0.036,0.144,-0.273
DENND6A (UniProt Q8IWF6),-0.009,-0.072,-0.006,0.007,0.103,0.007,-0.134,0.059,-0.024,0.047,-0.077,-0.079,0.028,-0.013,-0.022,-0.006,-0.038,0.054,-0.099,0.086
CKS1B (UniProt P61024),0.117,-0.001,0.032,0.075,-0.055,0.04,-0.014,-0.031,-0.024,0.071,0.039,0.002,0.094,0.302 (active),-0.045,-0.183,0.047,0.023,0.068,-0.324 (active)
COG4 (UniProt Q9H9E3),0.028,-0.131,0.025,0.029,-0.003,0.079,0.011,0.016,0.022,0.009,-0.02,-0.164,-0.088,-0.014,0.022,-0.207,0.018,0.026,0.025,0.036
COPZ1 isoform 4 (UniProt P61923),0.084,0.055,0.081,0.166,-0.093,-0.011,-0.049,0.045,-0.077,-0.142,0.161,0.062,0.09,0.083,-0.022,-0.066,0.028,-0.044,-0.048,-0.088
DOCK8 (UniProt Q8NF50),0.019,-0.098,0.007,0.001,-0.073,0.003,0.05,-0.01,0.014,0.005,-0.032,-0.011,-0.03,-0.002,0.003,-0.097,0.042,0.029,-0.062,0.02
DLG3 isoform 2 (UniProt Q92796),-0.136,0,-0.026,0.053,-0.01,-0.089,-0.082,0.069,-0.055,-0.131,0.008,0.073,-0.01,-0.047,0.125,0,0.097,0.043,0.055,0.065
